Laboratory results: the supplement of paper PMC12669032
Unmarked numbers belong to inactive results.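 How the source made its calls: active = AUC reduced over 20% with Padj below 0.05 in at least 2 of 3 replicates; inactive = otherwise.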

What was measured:
Assay in all cases: growth AUC relative to DMSO control (median of replicates) (fraction); higher = more growth (less inhibition), active = hit call of the paper
Conditions in all cases: 20 µM; 24 h
Coprococcus comes = system: Coprococcus comes
How it was run: (§1)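 Starting at OD600 0.05, gut bacterial monocultures in mGAM were grown anaerobically at 37 °C with 20 µM compound (1% DMSO) under pierced gas-permeable seals. OD600 was read every hour for 24 h, and the lowest OD of each curve was set to 0. Area under the growth curve was normalised to the plate median of solvent-only wells, or to row and column medians on the industrial chemical plate, and the median of three biological replicates grown on separate days is given.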

Escherichia coli ED1a = system: Escherichia coli ED1a
How it was run: as §1

Escherichia coli IAI1 = system: Escherichia coli IAI1
How it was run: as §1

Eubacterium rectale = system: Eubacterium rectale
How it was run: as §1

[1] = system: Fusobacterium nucleatum subsp. animalis
How it was run: as §1

Lactobacillus gasseri = system: Lactobacillus gasseri
How it was run: as §1

Lactobacillus paracasei = system: Lactobacillus paracasei
How it was run: as §1

Odoribacter splanchnicus = system: Odoribacter splanchnicus
How it was run: as §1

[2] = system: Parabacteroides distasonis
How it was run: as §1

Parabacteroides merdae = system: Parabacteroides merdae
How it was run: as §1

Roseburia intestinalis = system: Roseburia intestinalis
How it was run: as §1

Streptococcus salivarius = system: Streptococcus salivarius
How it was run: as §1

Row | SMILES | growth AUC (Coprococcus comes) | growth AUC (Escherichia coli ED1a) | growth AUC (Escherichia coli IAI1) | growth AUC (Eubacterium rectale) | growth AUC [1] | growth AUC (Lactobacillus gasseri) | growth AUC (Lactobacillus paracasei) | growth AUC (Odoribacter splanchnicus) | growth AUC [2] | growth AUC (Parabacteroides merdae) | growth AUC (Roseburia intestinalis) | growth AUC (Streptococcus salivarius)
1 | COP(=S)(OC)Oc1cc(Cl)c(Br)cc1Cl | 0.982 | 0.987 | 0.965 | 1.03 | 0.952 | 1.06 | 0.996 | 1.02 | 0.946 | 0.917 | 1.03 | 0.995
2 | Cc1ccc(-c2c(Cl)nc(C#N)n2S(=O)(=O)N(C)C)cc1 | 1.03 | 0.944 | 1.02 | 0.992 | 1.09 | 1 | 1.03 | 0.989 | 0.551 (active) | 0.818 | 0.995 | 0.956
3 | CCCCCCCCCCCCCN1CC(C)OC(C)C1 (stereo not given) | 0.999 | 1.01 | 0.966 | 0.991 | 0.964 | 0.937 | 1.08 | 0.984 | 0.984 | 0.973 | 0.937 | 1.01
4 | Clc1c(Cl)c(Cl)c(Cl)c(Cl)c1Cl | 1 | 1.01 | 1.01 | 1.02 | 0.98 | 1.07 | 0.936 | 1.03 | 1.03 | 1.03 | 1.01 | 0.999
5 | CC(C)N(C(=O)SCC(Cl)=C(Cl)Cl)C(C)C | 0.981 | 0.977 | 0.977 | 1.08 | 1.01 | 0.948 | 1 | 0.944 | 0.872 | 0.947 | 1.01 | 0.996
6 | CC(C)OC(=O)C(O)(c1ccc(Br)cc1)c1ccc(Br)cc1 | 0.905 | 1.01 | 1.01 | 0.912 | 1.01 | 0.918 | 0.981 | 1.05 | 0.854 | 0.868 | 1 | 0.962
7 | CC(C)(C)N(NC(=O)c1ccc(Cl)cc1)C(=O)c1ccccc1 | 0.995 | 1.01 | 1.01 | 1 | 0.913 | 1.09 | 1.1 | 0.988 | 0.96 | 0.97 | 1.08 | 0.987
8 | ClC1=C(Cl)C2(Cl)C3C4C=CC(C4)C3C1(Cl)C2(Cl)Cl (stereo not given) | 1.02 | 0.996 | 1.02 | 0.986 | 1 | 0.955 | 0.997 | 1.05 | 1.05 | 1.02 | 0.987 | 0.995
9 | CC(C)(C)C(O)C(Cc1ccc(Cl)cc1Cl)n1cncn1 (mixture of isomers) | 0.982 | 0.981 | 0.979 | 0.845 | 0.963 | 0.947 | 1.01 | 0.989 | 0.871 | 0.889 | 0.918 | 0.974
10 | O.[Br-].[Br-].c1cc[n+]2c(c1)-c1cccc[n+]1CC2 | 0.988 | 1.03 | 0.95 | 1.21 | 0.996 | 1.11 | 1.01 | 0.937 | 0.781 (active) | 0.967 | 1.04 | 1.01
11 | O=[N+]([O-])NC1=NCOCN1Cc1cnc(Cl)s1 | 0.971 | 0.992 | 0.997 | 1.1 | 1.15 | 0.809 | 0.988 | 1.04 | 1.01 | 0.965 | 0.941 | 0.85
12 | O=CNC(N1CCN(C(NC=O)C(Cl)(Cl)Cl)CC1)C(Cl)(Cl)Cl (stereo not given) | 0.946 | 0.975 | 0.935 | 0.881 | 0.658 (active) | 0.873 | 1.06 | 1.01 | 0.914 | 0.948 | 0.934 | 0.982
13 | CCOP(=S)(OCC)Oc1cc(C)nc(N(CC)CC)n1 | 1.03 | 0.996 | 0.994 | 0.969 | 1.01 | 1.02 | 1.02 | 1.08 | 0.845 | 0.963 | 0.941 | 1
14 | CCC(C)c1ccccc1OC(=O)NC (stereo not given) | 1.01 | 0.968 | 0.974 | 0.964 | 0.998 | 1.07 | 0.918 | 1.08 | 1.03 | 0.986 | 0.963 | 1.04
15 | COC(=O)C(C)Oc1ccc(Oc2ccc(Cl)cc2Cl)cc1 (stereo not given) | 0.97 | 0.99 | 0.993 | 1.12 | 0.953 | 1.06 | 0.999 | 1 | 0.973 | 0.96 | 0.984 | 0.984
16 | CC1(C)C(C=C(Cl)Cl)C1C(=O)OC(C#N)c1ccc(F)c(Oc2ccccc2)c1 (mixture of isomers) | 0.981 | 0.956 | 0.991 | 1.06 | 0.95 | 0.782 | 0.98 | 0.95 | 0.96 | 0.937 | 0.916 | 0.974
17 | N#Cc1nn(-c2c(Cl)cc(C(F)(F)F)cc2Cl)c(N)c1SC(F)(F)F | 0.857 | 1.02 | 0.985 | 0.687 (active) | 0.96 | 0.729 (active) | 1.04 | 0.571 (active) | 0.751 (active) | 0.868 | 0.558 (active) | 0.75 (active)
18 | Nc1cccc(Cl)c1Cl | 1.01 | 1.04 | 1.03 | 0.947 | 1.1 | 1.05 | 0.962 | 0.991 | 1.02 | 0.998 | 1.02 | 1.01
19 | COP(=O)(OC)Oc1ccc(S(C)=O)c(C)c1 (stereo not given) | 1.01 | 0.962 | 0.987 | 0.797 | 0.911 | 1.13 | 0.975 | 1.02 | 1.01 | 0.978 | 1.01 | 1.01
20 | O=S1OCC2C(CO1)C1(Cl)C(Cl)=C(Cl)C2(Cl)C1(Cl)Cl (stereo not given) | 1.03 | 1.02 | 1.04 | 1.08 | 1.13 | 0.763 | 1.05 | 1.03 | 1.1 | 0.951 | 0.988 | 0.977
21 | CCOP(=O)(OCC)Oc1ccc(S(C)(=O)=O)cc1 | 1.01 | 0.98 | 0.977 | 1.13 | 0.996 | 1 | 0.976 | 1 | 1.11 | 1.03 | 0.974 | 1.02
22 | O=C(O)COc1nc(Cl)c(Cl)cc1Cl | 0.867 | 0.971 | 1.01 | 1.15 | 1.1 | 0.818 | 1.01 | 0.992 | 0.781 | 1.01 | 1.01 | 1.01
23 | ClC1=C(Cl)C2(Cl)[C@H]3[C@@H]4O[C@@H]4[C@H](Cl)[C@H]3C1(Cl)C2(Cl)Cl (single isomer, unassigned; isomer b) | 0.931 | 0.995 | 0.983 | 0.979 | 0.923 | 0.95 | 0.501 | 1.07 | 1.03 | 0.969 | 0.894 | 0.961
24 | CC(C)(COCc1cccc(Oc2ccccc2)c1)c1ccc(OC(F)(F)Br)cc1 | 0.961 | 0.999 | 0.995 | 0.903 | 0.939 | 1.01 | 1.05 | 0.988 | 1.01 | 0.979 | 1.05 | 0.966
25 | Clc1ccccc1-c1nnc(-c2ccccc2Cl)nn1 | 0.911 | 0.99 | 0.978 | 0.997 | 0.943 | 0.964 | 0.79 | 0.887 | 0.991 | 1.03 | 1.1 | 0.984
